From PubChem BioAssay AID1578 (Sanford-Burnham Center for Chemical Genomics, 2009)
The campaign covered roughly 290,000 compounds. About 3,000 (1%) were called active. Rule as the data show it: active = inhibition mostly above about 36% (no sharp cut-off); inactive = mostly below about 34%. The entries come from a sample that favours actives as a whole.

Assay: inhibition of NOD1-driven NF-kB reporter – cell-based, luminescence, uHTS, primary screen (AID 1578);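 also: HEK-293T reporter cells stimulated with the NOD1 agonist gamma-tri-DAP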
Conditions: NOD1-driven NF-kB luciferase reporter cells, at 4 µM, hits give high values

SMILES	inhibition
COC1(OC)C(/C=C/c2ccc(Cl)cc2)C(C#N)(C#N)C1(OC)OC (configuration not stated)	62.6% (active)
C=CCN(c1ccccc1)S(=O)(=O)c1ccc(Cl)c(C(=O)OCC(=O)N(C)C2CCS(=O)(=O)C2)c1 (configuration not stated)	-31.4% (inactive)
CC(=O)c1c(C)[nH]c(C(=O)Nc2nc(-c3ccc(Cl)cc3)cs2)c1C	66.1% (inactive)
CCC1CCCCN1S(=O)(=O)c1ccc(S(=O)(=O)N(Cc2cccs2)C2CC2)cc1 (configuration not stated)	7.6% (inactive)
CC(=O)n1cc([C@@H]2C=C(C(=O)NCc3ccccc3)O[C@H](OCc3ccc(CO)cc3)C2)c2ccccc21	-7.1% (inactive)
Cc1nn(-c2ccccc2Cl)c(Cl)c1/C=N/Nc1cccc(C(=O)O)c1	19.9% (inactive)
Cc1cc(NC(=O)c2cc3ncc(Br)cn3n2)no1	-40.8% (inactive)
O=C(O)CCn1cc(/C=C/C(=O)c2ccc(Cl)cc2)c(-c2ccc(Br)cc2)n1	52.9% (inactive)
CCCCN(Cc1ccccc1)S(=O)(=O)c1c(N)n(C)c(=O)n(C)c1=O	-10.5% (inactive)
Cc1ccccc1C(=O)Nc1ccccc1	-15.4% (inactive)
O=C1CCCN1CCC(=O)N1CCCC(Nc2ccc(F)c(F)c2)C1 (configuration not stated)	-39.2% (inactive)
Cc1ccc(-n2[nH]c(C)c(/C=N/NC(=O)c3cccc([N+](=O)[O-])c3)c2=O)cc1C	92.8% (active)
C/C(=N/Nc1ncc(C(F)(F)F)cc1Cl)c1ccncc1	-9% (inactive)
N=c1ccn(Cc2cccc(Cl)c2)cc1	8.9% (inactive)
Cn1c(/C=C/c2ccccc2)nc2ccccc21	48.9% (active)
COc1cc(OC)c2cc(C(=O)N[C@H](C(=O)N3CCC[C@H]3C(=O)O)C(C)C)n(C)c2c1	-17.5% (inactive)
O=C(Nc1ncc([N+](=O)[O-])s1)c1cccc([N+](=O)[O-])c1	10.4% (inactive)
CCOc1ccc(OCc2cccc(C(=O)N3CCCC3)c2)cc1	-38% (inactive)
COc1cccc(C2C(C#N)=C(N)Oc3cc(C)n(Cc4ccccn4)c(=O)c32)c1OC (configuration not stated)	-19.6% (inactive)
CCOC(=O)N1CCN(C(=O)CSCC(=O)Nc2nc(-c3ccc(C)cc3)cs2)CC1	13.3% (inactive)
COCCn1c(C)cc(C(=O)COC(=O)c2ccc(Br)o2)c1C	-30.4% (inactive)
Cc1ccc(NC(=S)NNC(=O)c2c(Cl)c(C)nn2C)cc1	0% (inactive)
COC(=O)c1ccc(N2CCN(S(=O)(=O)c3ccccc3)CC2)c([N+](=O)[O-])c1	-18.3% (inactive)

SMILES	inhibition
C=C1CCC[C@]2(C)C[C@H]3OC(=O)C(CN4CC(C)OC(C)C4)[C@H]3C[C@@H]12 (some centres not stated)	-4.7% (inactive)
O=C(Cc1ccc(Cl)cc1Cl)Nc1cccc(S(=O)(=O)Nc2ccccc2F)c1	-7.5% (inactive)
CCN1CCN(Cc2ccc(NC(=O)c3ccc(C)c(NC(=O)C(=O)c4c[nH]c5ccccc45)c3)cc2C(F)(F)F)CC1	67.1% (active)
COc1ccc(-c2onc3ccc(Cl)cc23)cc1	-9.1% (inactive)
CC(=O)Nc1ccc(OC(=O)c2cc3cc(Br)ccc3oc2=O)cc1	7.6% (inactive)
C=CCn1c(/N=C/c2ccc(OC)cc2)nc2ccccc21	-6.3% (inactive)
COc1ccc(OCC(=O)Nc2ccc(S(=O)(=O)N3CCCCCC3)cc2)cc1	-7.8% (inactive)
CCOc1ccc(N/C(N)=N/c2nc(C)cc(C)n2)cc1	-34.6% (inactive)
COc1ccccc1C(=O)N/C(=C\c1cn(S(=O)(=O)N(C)C)c2ccccc12)C(=O)NCCN1CCOCC1	-15% (inactive)
O=C1N2c3ccccc3CCc3cccc(c32)C1(O)C(F)(F)F (configuration not stated)	-26.6% (inactive)
N#CCCN(C(=O)CCl)c1cccc(Cl)c1	58% (active)
COc1cccc2sc(/N=C/N(C)C)nc12	4.3% (inactive)
Cc1nc(C(=O)NCc2ccccc2)sc1C1(C)CC(c2cccc([N+](=O)[O-])c2)=NO1 (configuration not stated)	-0.1% (inactive)
O=C(Nc1ccc(OC(F)(F)F)cc1)Nc1cccc([N+](=O)[O-])c1	75.1% (active)
CN(Cc1ccccc1)C(=O)c1cc(=O)[nH]c2ccccc12	6.3% (inactive)
CCN(CC)c1ccc(/C=N/Nc2nc3ccccc3[nH]2)c(O)c1	11.9% (inactive)
Cc1cccc(-c2nc3c(c(SCC(N)=O)n2)CCCC3)c1	-10.2% (inactive)
CCC12CCCN3CCC4(C(=C(C(=O)OC)C1)Nc1ccccc14)C32 (configuration not stated)	-7.2% (inactive)
O=c1c2sc(-c3ccccc3)cc2nc2n1CCC2	-26.3% (inactive)
COc1ccc(/C=C/C(=O)Nc2ccc3nc4n(c(=O)c3c2)CCCC4)cc1OC	-31.1% (inactive)
Cc1ccc(C(=O)NNC2=Nc3cccc4cccc2c34)cc1	34% (inactive)
O=S(=O)(NCc1ccc2c(c1)OCO2)c1c(F)cc(F)cc1Br	-29.4% (inactive)
COCCn1c(SCc2ccc(OC)c(F)c2)nnc1-c1ccncc1	-14.1% (inactive)

SMILES	inhibition
COc1cc(C)c(C)cc1S(=O)(=O)n1c(C)nc2ccccc21	-11.1% (inactive)
COC(=O)Cc1ccc(NC(=O)c2ccc(NC(=O)c3ccco3)cc2)cc1	-16% (inactive)
COc1ccc(-c2nc(CN3CCC(C(=O)N4CCOCC4)CC3)c(C)o2)cc1OC	-6.6% (inactive)
Cc1[nH]n(-c2ncc(-c3ccc(Cl)cc3)s2)c(=O)c1C(c1ccc(Cl)cc1)C(C#N)C#N (configuration not stated)	67.3% (active)
O=C(Nc1ccc(Cl)cc1)Nc1nnc(-c2ccncc2)s1	67.3% (inactive)
O=C(CSc1nc2cccnc2n1Cc1ccccc1)NCc1ccco1	8.8% (inactive)
CCOC(=O)N1CCN(C(=O)c2ccc(CSc3ccc(Cl)cc3)cc2)CC1	62.9% (active)
CCCCn1c(SCC(=O)Nc2nnc(C)s2)nnc1-c1ccoc1C	8.6% (inactive)
COc1cc(/C=N/NC(=O)c2cnn3c(C)cc(-c4ccccc4)nc23)ccc1O	46.9% (inactive)
Cc1nn(-c2nc3ccccc3[nH]2)c(=O)c2ccccc12	94.4% (active)
CC(C)C(=O)NC(NC(=S)Nc1ccc(S(N)(=O)=O)cc1)C(Cl)(Cl)Cl (configuration not stated)	-3.2% (inactive)
CN1C=C/C(=C\c2cc[n+](C)c3ccccc23)c2ccccc21	20.8% (inactive)
CCC1=Nc2cc(C(=O)NCC3CCCO3)ccc2Sc2ccc(Br)cc21 (configuration not stated)	51.7% (active)
Oc1c(Cl)cc(Cl)c(Cl)c1Cc1c(O)c(Cl)cc(Cl)c1Cl	85.9% (active)
C/C(CC(=O)Nc1ccc2c(c1)OCCO2)=N\NC(=O)Cc1ccc(Cl)cc1	-8.8% (inactive)
C/C(Nc1ccccc1)=C(/C#N)C(N)=O	-14.6% (inactive)
Cc1cccc(NC(=S)/N=C(\N)Nc2nc(C)c3cc(C)ccc3n2)c1	23.1% (inactive)
COc1ccc(NC(=O)c2cc(-c3ccc(OC)c(OC)c3)on2)cc1OC	-8.9% (inactive)
CC(C)[C@H]1COC(NC2=N[C@@H](C(C)C)CO2)=N1	75.5% (active)
Cc1ccc2nc(NC(=O)c3ccc(OCC4CCCO4)cc3)sc2c1 (configuration not stated)	3.2% (inactive)
COc1ccc(NC(=O)CCCn2cnc3ccccc3c2=O)cc1	9% (inactive)
